Positions count from the first letter of the chain named.

Common to all, as to assay: yeast three-hybrid, YBZ-1, SC-Leu-His + 0.5 mM 3-AT, 4 days
Common to all, as to settings: tags: N-Gal4 AD-HA kept; label: inside an RPR1-promoter hybrid RNA with tandem MS2 sites; ssRNA

One test addresses PUM1 PUF domain R3-EWC (Homo sapiens, UniProt Q14671 828-1176, C935E;R936W;Q939C). In outline:
(§1)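 Pumilio-1 PUF domain libraries, randomized (NNK) at the three base-contacting residues of each repeat, were co-expressed with matching RNA elements from a centromeric plasmid in strain YBZ-1 (LexA–MS2 coat fusion, HIS3 reporter). Transformants were plated on SC-Leu (input) and SC-Leu-His + 0.5 mM 3-AT (selection) for four days, and repeat regions were PCR-amplified and Illumina-sequenced. The interaction score is the log2 change in variant frequency from input to selection, with pseudocount 1 where absent.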

Another test deals with PUM1 PUF domain R7-LNR (Homo sapiens, UniProt Q14671 828-1176, S1079L;E1083R). In outline:
as §1

Another test concerns the target T1, PUM1 PUF domain R6-GFG (Homo sapiens, UniProt Q14671 828-1176, N1043G;Y1044F;Q1047G).
T1 sequence: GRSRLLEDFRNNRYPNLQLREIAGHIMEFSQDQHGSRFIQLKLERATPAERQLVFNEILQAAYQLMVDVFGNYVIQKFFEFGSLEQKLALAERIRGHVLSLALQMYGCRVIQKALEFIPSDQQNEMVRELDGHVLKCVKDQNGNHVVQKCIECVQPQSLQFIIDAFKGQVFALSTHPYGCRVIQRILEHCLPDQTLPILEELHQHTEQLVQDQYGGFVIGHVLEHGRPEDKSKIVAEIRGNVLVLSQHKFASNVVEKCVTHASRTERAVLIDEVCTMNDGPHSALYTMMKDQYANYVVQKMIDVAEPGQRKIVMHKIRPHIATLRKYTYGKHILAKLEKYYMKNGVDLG
In outline: as §1

A further test has as its target PUM1 PUF domain R1-KHR (Homo sapiens, UniProt Q14671 828-1176, S863K;R864H;Q867R). In outline: as §1
The target in the next test is PUM1 PUF domain R1-VYR (Homo sapiens, UniProt Q14671 828-1176, S863V;R864Y;Q867R). In outline: as §1
The target of another test is PUM1 PUF domain R8-KHG (Homo sapiens, UniProt Q14671 828-1176, N1122K;Y1123H;Q1126G). In a few lines: as §1
For another test, the target named is PUM1 PUF domain R2-NRD (Homo sapiens, UniProt Q14671 828-1176, Y900R;Q903D). In outline:
as §1

In another test the target is T2, PUM1 PUF domain R6-SRE (Homo sapiens, UniProt Q14671 828-1176, N1043S;Y1044R;Q1047E).
T2 sequence: T1 sequence with G216S, F217R, G220E
In a few lines: as §1

As for “GGCUAGAACUAGUGGAUCCCCCGGCGCCCGGCGGCUCGAGCCCGGGUAAGUGUAACUAGUCUGCAUGCCGCCGGGCGCCAUGCCUGCAGGUCGACUCUAGAAAACAUG”, in the test with PUM1 PUF domain R3-EWC, the binding signal is 4.45 log2 enrichment (interaction score).
On to “GGCUAGAACUAGUGGAUCCCCCGGCGCCCGGCGGCUCGAGCCCGGGUAAGUCUAAAUAGUCUGCAUGCCGCCGGGCGCCAUGCCUGCAGGUCGACUCUAGAAAACAUG”, for which the binding signal in the test with PUM1 PUF domain R7-LNR was 3.62 log2 enrichment (interaction score).
As to “GGCUAGAACUAGUGGAUCCCCCGGCGCCCGGCGGCUCGAGCCCGGGUAAGUGUAAAUAGUCUGCAUGCCGCCGGGCGCCAUGCCUGCAGGUCGACUCUAGAAAACAUG”, the binding signal with PUM1 PUF domain R6-GFG is 3.55 log2 enrichment (interaction score).
As for “GGCUAGAACUAGUGGAUCCCCCGGCGCCCGGCGGCUCGAGCCCGGGUAAGUGUAAAUUGUCUGCAUGCCGCCGGGCGCCAUGCCUGCAGGUCGACUCUAGAAAACAUG”, the binding signal with PUM1 PUF domain R1-KHR is 2.59 log2 enrichment (interaction score).
On to “GGCUAGAACUAGUGGAUCCCCCGGCGCCCGGCGGCUCGAGCCCGGGUAAGUGUAAAUCGUCUGCAUGCCGCCGGGCGCCAUGCCUGCAGGUCGACUCUAGAAAACAUG”, for which the binding signal was 5.17 log2 enrichment (interaction score) in the test with PUM1 PUF domain R1-KHR and 2.62 log2 enrichment (interaction score) in the test with PUM1 PUF domain R1-VYR.
With “GGCUAGAACUAGUGGAUCCCCCGGCGCCCGGCGGCUCGAGCCCGGGUAAGGGUAAAUAGUCUGCAUGCCGCCGGGCGCCAUGCCUGCAGGUCGACUCUAGAAAACAUG”, the binding signal with PUM1 PUF domain R8-KHG is 3.34 log2 enrichment (interaction score).
On the same count and under the same terms, in the case of “GGCUAGAACUAGUGGAUCCCCCGGCGCCCGGCGGCUCGAGCCCGGGUAAGCGUAAAUAGUCUGCAUGCCGCCGGGCGCCAUGCCUGCAGGUCGACUCUAGAAAACAUG” it was 5.27 log2 enrichment (interaction score).
Take “GGCUAGAACUAGUGGAUCCCCCGGCGCCCGGCGGCUCGAGCCCGGGUAAGUGUAAAAAGUCUGCAUGCCGCCGGGCGCCAUGCCUGCAGGUCGACUCUAGAAAACAUG”: the binding signal with PUM1 PUF domain R2-NRD was 3.12 log2 enrichment (interaction score).
Turning to “GGCUAGAACUAGUGGAUCCCCCGGCGCCCGGCGGCUCGAGCCCGGGUAAGUGGAAAUAGUCUGCAUGCCGCCGGGCGCCAUGCCUGCAGGUCGACUCUAGAAAACAUG”, in the test with PUM1 PUF domain R6-SRE, the binding signal was 5.64 log2 enrichment (interaction score).

Values taken from publication PMC8384837, “Expanding the binding specificity for RNA recognition by a PUF domain”.
